For 15 compounds, inhibition results are on record in ChEMBL document CHEMBL1961873, “Compounds: GSK PKIS; Assays: Nanosyn kinase panel” (2012).

The target in test [1] is Casein kinase I isoform gamma-2 (Homo sapiens) (UniProt P78368). Conditions: at 1 µM.
Test [2] deals with Casein kinase I isoform gamma-3 (Homo sapiens) (UniProt Q9Y6M4). Conditions: at 0.1 µM.
The target is the same in test [3]. Conditions: at 1 µM.
For test [4], the target named is Cyclin-dependent kinase 1 (Homo sapiens) (UniProt P06493). Conditions: at 0.1 µM.
The target is the same in test [5]. Conditions: at 1 µM.
The target in test [6] is Cyclin-dependent kinase 2 (Homo sapiens) (UniProt P24941). Conditions: at 0.1 µM.
For test [7] the target is unchanged. Conditions: at 1 µM.
For test [8] the target is unchanged. Conditions: at 0.1 µM. The source holds these as a separate data set.
Test [9] shares this target. Conditions: at 1 µM. This is another data set of the same source.
In test [10] the target is T1, CDK3/Cyclin E (Homo sapiens) (UniProt P24864+Q00526). Conditions: at 0.1 µM.
The target of test [11] is T1, CDK3/Cyclin E (Homo sapiens). Conditions: at 1 µM.
Test [12] deals with Cyclin-dependent kinase 4 (Homo sapiens) (UniProt P11802). Conditions: at 0.1 µM.
Test [13] shares this target. Conditions: at 1 µM.
The target in test [14] is Cyclin-dependent kinase 5 (Homo sapiens) (UniProt Q00535). Conditions: at 0.1 µM.
For test [15] the target is unchanged. Conditions: at 1 µM.
The target in test [16] is Cyclin-dependent kinase 6 (Homo sapiens) (UniProt Q00534). Conditions: at 0.1 µM.
For test [17] the target is unchanged. Conditions: at 1 µM.
The target of test [18] is Dual specificity protein kinase CLK2 (Homo sapiens) (UniProt P49760). Conditions: at 0.1 µM.
For test [19] the target is unchanged. Conditions: at 1 µM.
Test [20] deals with Dual specificity protein kinase CLK3 (Homo sapiens) (UniProt P49761). Conditions: at 0.1 µM.
Sequence of Dual specificity protein kinase CLK3 (Homo sapiens) (P49761 whole entry, looked up): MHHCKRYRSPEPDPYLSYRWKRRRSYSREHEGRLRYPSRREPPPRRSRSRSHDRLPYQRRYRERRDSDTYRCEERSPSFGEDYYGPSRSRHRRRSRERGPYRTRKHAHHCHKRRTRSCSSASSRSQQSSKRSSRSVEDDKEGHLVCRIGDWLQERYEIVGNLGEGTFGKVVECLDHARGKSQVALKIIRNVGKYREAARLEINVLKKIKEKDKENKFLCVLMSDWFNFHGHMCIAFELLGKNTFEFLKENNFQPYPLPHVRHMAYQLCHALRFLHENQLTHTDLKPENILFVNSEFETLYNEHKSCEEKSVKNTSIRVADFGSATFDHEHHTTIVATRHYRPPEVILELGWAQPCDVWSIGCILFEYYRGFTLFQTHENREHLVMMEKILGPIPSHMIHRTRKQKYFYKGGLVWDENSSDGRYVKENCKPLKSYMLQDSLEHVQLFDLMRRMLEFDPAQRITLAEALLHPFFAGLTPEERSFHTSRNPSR

T1 sequence (P24864 whole entry, looked up): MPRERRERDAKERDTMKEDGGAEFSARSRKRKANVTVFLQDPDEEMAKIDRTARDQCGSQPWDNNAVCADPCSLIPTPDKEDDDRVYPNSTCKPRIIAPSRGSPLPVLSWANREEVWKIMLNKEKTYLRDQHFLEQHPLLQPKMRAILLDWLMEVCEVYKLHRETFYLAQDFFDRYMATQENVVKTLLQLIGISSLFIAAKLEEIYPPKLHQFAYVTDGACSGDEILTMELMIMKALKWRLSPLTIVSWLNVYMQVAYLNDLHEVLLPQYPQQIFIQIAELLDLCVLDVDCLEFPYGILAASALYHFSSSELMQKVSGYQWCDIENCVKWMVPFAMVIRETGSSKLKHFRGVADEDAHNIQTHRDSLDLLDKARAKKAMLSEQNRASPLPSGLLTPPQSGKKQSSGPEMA
T1 sequence (Q00526 whole entry, looked up): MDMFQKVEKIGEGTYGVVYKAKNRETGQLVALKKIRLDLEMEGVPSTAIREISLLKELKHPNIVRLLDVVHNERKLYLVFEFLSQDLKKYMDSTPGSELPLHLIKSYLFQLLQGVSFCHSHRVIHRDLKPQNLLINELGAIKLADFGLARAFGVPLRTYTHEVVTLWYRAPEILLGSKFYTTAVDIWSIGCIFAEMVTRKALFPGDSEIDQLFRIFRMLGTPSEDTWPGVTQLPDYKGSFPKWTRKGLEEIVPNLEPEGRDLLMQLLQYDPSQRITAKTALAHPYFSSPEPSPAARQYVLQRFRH
Sequence of Cyclin-dependent kinase 4 (Homo sapiens) (P11802 whole entry): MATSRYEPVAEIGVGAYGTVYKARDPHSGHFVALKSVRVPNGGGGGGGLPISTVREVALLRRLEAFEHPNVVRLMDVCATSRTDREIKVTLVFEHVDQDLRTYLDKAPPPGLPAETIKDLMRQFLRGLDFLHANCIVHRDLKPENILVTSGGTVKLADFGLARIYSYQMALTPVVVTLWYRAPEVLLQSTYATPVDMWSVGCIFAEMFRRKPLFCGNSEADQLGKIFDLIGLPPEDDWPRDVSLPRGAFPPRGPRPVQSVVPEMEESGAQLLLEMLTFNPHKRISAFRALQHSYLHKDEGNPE
Sequence of Casein kinase I isoform gamma-3 (Homo sapiens) (Q9Y6M4 whole entry, looked up, canonical isoform): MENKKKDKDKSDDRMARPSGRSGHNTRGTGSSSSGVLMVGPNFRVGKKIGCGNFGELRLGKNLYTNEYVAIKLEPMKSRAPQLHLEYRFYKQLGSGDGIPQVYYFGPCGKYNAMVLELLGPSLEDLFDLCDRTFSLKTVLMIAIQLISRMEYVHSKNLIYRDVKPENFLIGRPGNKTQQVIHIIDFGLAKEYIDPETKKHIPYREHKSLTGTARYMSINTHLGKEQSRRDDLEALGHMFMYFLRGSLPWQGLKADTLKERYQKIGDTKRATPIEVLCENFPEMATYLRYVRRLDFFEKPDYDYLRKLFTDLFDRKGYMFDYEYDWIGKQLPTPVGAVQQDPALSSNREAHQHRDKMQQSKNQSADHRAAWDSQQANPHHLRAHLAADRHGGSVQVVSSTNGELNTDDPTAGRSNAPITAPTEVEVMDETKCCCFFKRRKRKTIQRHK
Sequence of Cyclin-dependent kinase 1 (Homo sapiens) (P06493 whole entry, looked up): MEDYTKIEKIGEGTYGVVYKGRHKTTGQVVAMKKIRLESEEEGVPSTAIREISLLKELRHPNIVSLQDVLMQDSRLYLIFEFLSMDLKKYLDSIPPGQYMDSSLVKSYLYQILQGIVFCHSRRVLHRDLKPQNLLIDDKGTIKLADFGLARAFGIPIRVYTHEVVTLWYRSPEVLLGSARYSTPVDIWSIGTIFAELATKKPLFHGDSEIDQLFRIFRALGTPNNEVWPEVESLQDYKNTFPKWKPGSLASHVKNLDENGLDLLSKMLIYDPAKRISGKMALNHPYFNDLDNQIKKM
Sequence of Dual specificity protein kinase CLK2 (Homo sapiens) (P49760 whole entry, looked up): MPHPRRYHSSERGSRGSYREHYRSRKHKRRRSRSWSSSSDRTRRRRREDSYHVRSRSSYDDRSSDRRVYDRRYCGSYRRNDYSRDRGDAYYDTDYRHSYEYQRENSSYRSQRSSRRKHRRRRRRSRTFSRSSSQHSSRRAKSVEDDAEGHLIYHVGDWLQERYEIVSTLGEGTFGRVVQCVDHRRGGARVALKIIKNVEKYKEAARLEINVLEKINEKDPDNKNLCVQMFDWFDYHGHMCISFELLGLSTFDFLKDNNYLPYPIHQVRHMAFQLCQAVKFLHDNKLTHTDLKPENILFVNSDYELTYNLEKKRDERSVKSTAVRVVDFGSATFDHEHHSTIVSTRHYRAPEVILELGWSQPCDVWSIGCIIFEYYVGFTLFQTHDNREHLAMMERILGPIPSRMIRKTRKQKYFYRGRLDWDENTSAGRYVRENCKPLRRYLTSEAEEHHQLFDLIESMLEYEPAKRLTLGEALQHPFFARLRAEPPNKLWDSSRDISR
Sequence of Cyclin-dependent kinase 6 (Homo sapiens) (Q00534 whole entry): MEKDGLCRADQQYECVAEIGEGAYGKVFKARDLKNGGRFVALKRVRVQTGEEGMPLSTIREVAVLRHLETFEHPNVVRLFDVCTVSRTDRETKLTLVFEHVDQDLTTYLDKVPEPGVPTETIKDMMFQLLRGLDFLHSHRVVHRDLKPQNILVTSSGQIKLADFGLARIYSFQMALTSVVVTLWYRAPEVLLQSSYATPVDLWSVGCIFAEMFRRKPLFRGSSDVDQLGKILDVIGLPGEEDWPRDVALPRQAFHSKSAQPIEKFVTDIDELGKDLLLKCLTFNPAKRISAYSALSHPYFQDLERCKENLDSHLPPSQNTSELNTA
Sequence of Casein kinase I isoform gamma-2 (Homo sapiens) (P78368 whole entry, looked up, canonical isoform): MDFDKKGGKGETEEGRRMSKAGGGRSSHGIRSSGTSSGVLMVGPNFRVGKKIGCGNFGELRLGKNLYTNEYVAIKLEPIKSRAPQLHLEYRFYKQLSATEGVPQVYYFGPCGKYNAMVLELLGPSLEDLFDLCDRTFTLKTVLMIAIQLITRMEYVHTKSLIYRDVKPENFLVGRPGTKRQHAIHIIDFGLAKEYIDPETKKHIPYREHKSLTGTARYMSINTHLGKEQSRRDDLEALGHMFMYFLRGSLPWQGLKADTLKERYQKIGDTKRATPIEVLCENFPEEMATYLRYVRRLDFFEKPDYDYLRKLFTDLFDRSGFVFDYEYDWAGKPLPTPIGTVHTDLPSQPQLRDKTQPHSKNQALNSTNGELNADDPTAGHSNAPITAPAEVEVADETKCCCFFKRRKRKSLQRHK
Sequence of Cyclin-dependent kinase 5 (Homo sapiens) (Q00535 whole entry, looked up): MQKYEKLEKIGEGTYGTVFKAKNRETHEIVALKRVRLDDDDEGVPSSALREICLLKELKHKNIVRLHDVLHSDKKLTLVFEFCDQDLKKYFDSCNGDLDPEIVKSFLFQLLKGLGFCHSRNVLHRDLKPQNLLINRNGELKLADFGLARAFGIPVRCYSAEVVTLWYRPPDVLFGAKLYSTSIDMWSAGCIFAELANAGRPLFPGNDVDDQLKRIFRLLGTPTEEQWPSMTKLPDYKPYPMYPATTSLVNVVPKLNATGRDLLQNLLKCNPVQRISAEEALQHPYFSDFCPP

Turning to `CCn1c(-c2nonc2N)nc2c(C#CC(C)(C)O)nc(CN3CCCC3)cc21`, the inhibition in test [1] was 0.03%; in test [2] it was -1.33%; in test [3], 0.33%; in test [4] it was 1.45%; in test [5], 2%; in [6] it was 2.04%. Besides, the inhibition in test [7] was -0.71%; in test [8], 0.5%; in [9], 1.53%; in test [10], 2.36%; in test [11], -0.95%; in [12], 1.6%. The inhibition in test [13] is 2.5%; in test [14] it was 1.06%; in [15], 2.14%; in test [16] it was -8.94%; in test [17] it was 0.66%; in [18], -0.92%. In addition, the inhibition in [19] was 1.46%; in [20], -1.6%.

As to `NS(=O)(=O)c1ccc(N/N=C2\C(=O)Nc3ccc(C(=O)NCCc4c[nH]cn4)cc32)cc1`, the inhibition in test [1] stood at 9.23%; in test [2], 5.54%; in test [3], 16.4%; in [4] it was 30.1%; in [5], 76.1%; in test [10], 26.9%. Besides, the inhibition in [11] is 81.3%; in test [12], 14.4%; in test [13], 56.4%; in test [14] it was 48.3%; in test [15] it was 84.4%; in test [16], 14.9%. Also, the inhibition was found to be 55.9% in [17], 46.5% in [18], 91.9% in test [19] and 4.48% in test [20].

Take `CCn1c(-c2nonc2N)nc2ccncc21`: the inhibition was 0.81% in [1]; -0.09% in test [2]; 1.21% in [3]; 0.77% in [4]; 1.88% in test [5]; 1.3% in test [6]. The inhibition in test [7] was 4.47%; in test [8] it was 1.11%; in [9] it was 4.8%; in [10], 2.26%; in test [11], -0.78%; in test [12] it was 1.15%. The inhibition in [13] was 3.35%; in [14], 0.45%; in [15], 1.71%; in test [17] it was -1.56%; in test [18] it was 3.93%; in test [19], 3.92%. For the same compound, in test [20], the inhibition is -0.93%.

`COc1cc2ncn(-c3cc(O[C@@H](C)c4ccccc4Cl)c(C(N)=O)s3)c2cc1OC`: the inhibition was 5.19% in test [1]; 3.46% in [2]; 3.53% in [3]; -0.28% in test [4]; 2.69% in [5]; -0.85% in test [10]. Moreover, the inhibition in test [11] is -0.13%; in test [12] it was 2.39%; in test [13] it was 4.14%; in test [14], 0.19%; in [15], 2.21%; in test [16], -0.46%. In addition, the inhibition in [17] stood at 1.56%; in test [18], 0.33%; in [19] it was 0.86%; in [20] it was 0.71%.

On to `COc1cc2ncn(-c3cc(O[C@H](C)c4ccccc4Cl)c(C(N)=O)s3)c2cc1OC`, for which the inhibition worked out at 2.68% in test [1]; 2.15% in test [2]; 3.1% in test [3]; 0.89% in test [4]; 6.45% in [5]; 2.71% in test [10]. The inhibition in [11] was 5.51%; in test [12], 2.41%; in [13], 3.26%; in test [14], 0.86%; in [15] it was 1.47%; in [16], -0.21%. Moreover, the inhibition in test [17] was -0.74%; in test [18], 3.38%; in test [19], 5.22%; in [20] it was 2.12%.

In the case of `NC(=O)c1ccc(-c2nc(-c3ccccn3)c(-c3ccc4c(c3)OCO4)[nH]2)cc1`, the inhibition was 3.29% in test [1]; 1.05% in test [2]; 5.91% in test [3]; 0.26% in [4]; 2.49% in test [5]; 3.35% in [10]. Also, the inhibition was -1.06% in test [11]; 1.33% in test [12]; 1.94% in test [13]; 0.55% in test [14]; 0.87% in [15]; 1% in [16]. In addition, the inhibition in [17] is -1.82%; in [18] it was 1.23%; in test [19], 1.07%; in test [20] it was -1.49%.

Consider `CCN1CCC(CC(=O)Nc2n[nH]c3nc(-c4cccs4)c(Br)cc23)CC1`, for which the inhibition was -0.99% in test [1]; -2.3% in [2]; 0.47% in test [3]; 0.69% in test [4]; 5% in test [5]; 0.61% in [6]. The inhibition was 6.41% in test [7]; -0.6% in test [8]; 5.24% in test [9]; -0.39% in test [10]; 9.52% in [11]; 5.84% in test [12]. The inhibition is 37% in test [13]; 0.96% in [14]; 2.52% in test [15]; 30.9% in test [16]; 70.8% in test [17]; -1.44% in test [18]. In addition, the inhibition in test [19] was determined as 2.75%; in test [20], 0.48%.

As to `CCCN1CCC(Oc2cc(Nc3nc(Nc4cccc(F)c4C(N)=O)c4cc[nH]c4n3)c(OC)cc2Cl)CC1`, the inhibition is 6.61% in test [1]; -0.08% in test [2]; 20.9% in [3]; -0.34% in test [4]; 0.53% in test [5]; 1.48% in test [6]. In addition, the inhibition is 5.95% in [7]; -0.16% in test [8]; 0.71% in [9]; 0.11% in test [10]; 1.54% in test [11]; 0.37% in test [12]. Further, the inhibition came to 3.08% in [13]; 0.2% in test [14]; 0.45% in test [15]; 0.9% in test [16]; 2.04% in [17]; 9.9% in [18]. The inhibition is 49.3% in [19] and 0.11% in test [20].

Turning to `Nc1nc(-c2ccc3c(c2)C(=Cc2cc(Br)c(O)c(Br)c2)C(=O)N3)cs1`, the inhibition in test [1] was -0.74%; in test [2], -2.56%; in test [3] it was 0.95%; in test [4], 0.71%; in test [6] it was 1.38%; in [7], -0.83%. Besides, the inhibition in test [8] was -0.42%; in test [9], 2.91%; in test [10], 0.55%; in test [11] it was -0.65%; in [12], -0.86%; in test [13], 2.39%. The inhibition is 1.35% in test [14]; 2.98% in test [15]; -5% in test [16]; -0.79% in test [17]; 1.02% in [18]; 2.39% in [19]. Also, in [20], the inhibition worked out at 0.15%.

In the case of `CS(=O)(=O)CCNCc1ccc(-c2ccc3ncnc(Nc4ccc(OCc5cccc(F)c5)c(C(F)(F)F)c4)c3c2)o1`, the inhibition in test [1] was 3.77%; in test [2] it was 2.34%; in [3] it was 1.71%; in test [4], -0.13%; in test [5] it was 2%; in test [6], 5.89%. For the same compound, the inhibition in [7] is -0.79%; in test [8], 1.93%; in [9], 3.21%; in test [10] it was 2.34%; in test [11], -2.95%; in [12], 2.52%. Besides, the inhibition in test [13] was 2.44%; in test [14] it was 0.38%; in [15], 0.07%; in [17], -2.6%; in test [18], 0.58%; in test [19] it was 0.13%. For the same compound, the inhibition in test [20] was found to be 1.49%.

On to `c1cnn2ncc(-c3ccnc(Nc4ccc5c(c4)OCCO5)n3)c2c1`, for which the inhibition is 46.9% in test [1]; 6.57% in test [2]; 38% in test [3]; 71.3% in test [4]; 92.9% in test [5]; 65.5% in test [6]. For the same compound, the inhibition in test [7] was determined as 86.1%; in [8], 73.6%; in test [10], 36.9%; in [11], 85.6%; in [12], 51.9%; in test [13] it was 85.7%. The inhibition in [14] turned out to be 57.4%; in [15], 90.4%; in test [16], 46.5%; in test [17] it was 85%; in [18] it was 90.1%; in [19], 97.6%. In addition, the inhibition in [20] amounted to 12.6%.

For `CC1=C(C(=O)Nc2ccc3[nH]ncc3c2)C(c2ccc3ccccc3c2)CC(=O)N1` (centres undefined), the inhibition came to 1.9% in test [1]; 0.93% in test [2]; 3.24% in test [3]; 0.76% in test [4]; 2.25% in [5]; 2.98% in test [6]. Further, the inhibition was 9.64% in test [7]; 3.36% in test [8]; 14.2% in test [9]; 0.42% in test [10]; 2.9% in [11]; 2.41% in [12]. Besides, the inhibition amounted to 2.46% in test [13]; 1.12% in test [14]; 3.42% in test [15]; 3.45% in [16]; 4.44% in [17]; 1.34% in test [18]. Besides, the figures for the inhibition in test [19] and in test [20] were 2.42% and 2.41%, respectively.

As to `Cc1nnc(-c2ccc(C)c(-c3ccc(C(=O)Nc4cccc(C#N)c4)cc3)c2)o1`, the inhibition worked out at 1.54% in test [1]; 1.46% in [2]; 0.25% in test [3]; 0.88% in test [4]; 1.11% in [5]; 1.13% in test [6]. The inhibition was 0.6% in test [7]; 1.82% in [8]; 2.15% in test [9]; 4.52% in test [10]; -0.82% in test [11]; 0.95% in [12]. Further, the inhibition in test [13] came to 0.68%; in [14], 0.65%; in test [15], 1.71%; in test [16] it was 1.26%; in [17], 3.14%; in test [18], 1.15%. The inhibition in test [19] is -0.94%; in test [20], 0.91%.

For the compound `O=C1Nc2ccc(C(=O)c3ccco3)cc2C1=Cc1cc(Cl)c(O)c(Cl)c1`, the inhibition in test [1] was 5.46%; in test [2] it was 1.18%; in [3], 6.13%; in [4], 2.24%; in test [5], 7.36%; in test [6] it was 2.59%. Moreover, the inhibition in [7] is 19.3%; in test [8], 4.71%; in [9], 15.7%; in test [10], 0.83%; in test [11], -0.28%; in test [12] it was 3.32%. Besides, the inhibition in test [13] turned out to be 7.07%; in [14], 1.97%; in test [15], 6.39%; in test [16], 3.35%; in test [17] it was 7.37%; in test [18], 64.6%. Besides, the inhibition in [19] worked out at 95.7%; in test [20], 22.3%.

For `CCn1c(-c2nonc2N)nc2c(N3CCCC3)nccc21`, the inhibition was -0.7% in [1]; -0.94% in [2]; -0.62% in test [3]; 0.79% in test [4]; 2.89% in [5]; 1% in [6]. Besides, the inhibition in test [8] was 0.81%; in test [9] it was 5.24%; in test [10], 0.91%; in test [11], -0.6%; in test [12], 15.6%; in test [13], 4.7%. The inhibition was 1.73% in test [14]; 4.5% in test [15]; -2.76% in [16]; 2.52% in test [17]; -0.76% in test [18]; -0.67% in test [19]. In test [20], the inhibition worked out at 1%.

In general, inhibition refers to the relative decrease from the control value, in per cent.
